From PubChem BioAssay (NCATS) come the findings set out here.

The target of assay [1] is Lysosomal acid glucosylceramidase (Homo sapiens) (UniProt P04062). As to the kind of experiment: Glucocerebrosidase-p2 (AID 348; in the data active = potency below about 10 µM; also: potency is read from the fitted curve at half-maximal effect). The conditions noted are these: purified GBA, blue fluorogenic substrate, 40 min. An outline of the steps:
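Compounds titrated from 0.6 nM upwards against 0.2 nM enzyme in pH 5.9 citric acid/KH2PO4, taurocholate, tween-20; blue fluorogenic substrate 80 uM, 40 min room temperature, stopped and read Ex 365/Em 440 for AC50.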

Assay [2] can be described thus: AP1 Signaling Pathway (AID 357; active = well fitted curve in either direction with a large enough effect, not every such curve was filed as active; also: % is scaled to controls: 0 for no effect and ±100 for the full control effect). The conditions noted are these: ME-180 AP-1-bla reporter, EGF-induced, beta-lactamase ratio, 5 h; at 7.69 µM (top of the series) unless noted. The essentials: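 Read-out was the 460nm/530nm emission ratio (excitation 405nm) after CCF4 loading for 2.5 hours at room temperature. Cells carried an AP-1-driven beta-lactamase reporter, were stimulated with EC50 EGF plus compound for 5 hours, and AC50 values came from titrations.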

Assay [3] deals with Glucocorticoid receptor (Homo sapiens) (UniProt P04150). As to the kind of experiment: GR-EFC Redistribution (AID 451; calls by dose curve; also: potency is read from the fitted curve at half-maximal effect). Conditions: CHO-K1 GR-EFC translocation, beta-gal luminescence, 2 h. The essentials: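 CHO-K1 cells expressing nuclear EA and GR-ED fragments of b-gal; compounds titrated up to 46 uM final, 2 h at 37 C. GR nuclear translocation read as complemented b-gal luminescence after 1 h RT detection.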

Assay [4] concerns the target Mitogen-activated protein kinase 10 (Mus musculus) (UniProt Q61831). As to the kind of experiment: JNK3 AlphaScreen Assay (AID 530; active = well fitted curve in either direction with a large enough effect, not every such curve was filed as active;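 also: kinase came from lysate of stimulated human HepG2 cells; signal reports phosphorylation of biotinylated GST-cJun 1-79 at Ser73 with 10 µM ATP; % is scaled to controls: 0 for no effect and ±100 for the full control effect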). The conditions noted are these: JNK3 lysate, c-Jun phosphorylation; series mostly up to 57.1 µM. The essentials:
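Pre-activated (IL-1β/TNFα) JNK3 in HepG2 lysates phosphorylates biotin-GST-cJun(1-79), 10 uM ATP; anti-phospho-cJun(Ser73) AlphaScreen read at room temperature, pH 7.6 Tris buffer. Compounds pre-incubated 15 min as titrations.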

For assay [5], the target named is 3',5'-cyclic-AMP phosphodiesterase 4B (Homo sapiens) (UniProt Q07343). The assay is described as follows: qHTS Assay for Inhibitors of PDE-IV (AID 607; active = well fitted activation curve with a large enough effect in the main read-out, with a control signal flat, not every such curve was filed as active; also: % of control where 0% means no effect). The conditions noted are these: HEK293 ACTOne CNG channel cells, membrane potential fluorescence; series mostly up to 22.9 µM. An outline of the steps: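 ACTOne HEK293 cells carry a modified cAMP-gated CNG channel and express endogenous PDE4; plated 1000 cells/well, compounds up to 22.9 uM final. Membrane-potential dye fluorescence (ex 535/em 590) was read; parental cells received 10 uM forskolin + 100 uM RO 20-1724.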
(Quantitative high-throughput screening tests each substance at several concentrations.)

Assay [6] in a line: qHTS Assay for Identification of Small Molecule Agonists for Hypoxia Response Element Signaling Pathway (AID 914; active = well fitted activation curve with a large enough effect in the signal ratio, with a control signal flat, not every such curve was filed as active; the % refers to the signal ratio; also: % of control where 0% means no effect). Conditions: ME-180 HRE-bla reporter, beta-lactamase ratio, CoCl2, 17 h; activation: stronger effect = higher value. The essentials: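 Read-out: CCF4 FRET ratio of 460nm to 530nm emission (excitation 405nm) after 2.5 hours at room temperature, taken from HRE-bla ME-180 cells that had been exposed to compound and EC50 CoCl2 for 17 hours.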

Assay [7] is described as follows: qHTS Assay for Lipid Storage Modulators (AID 1519; calls by dose curve). The conditions noted are these: Drosophila S3 cells, BODIPY lipid droplet/cell ratio, laser cytometry, cells loaded with oleic acid; for activity change, negative = inhibition: at 57.5 µM (top of the series). An outline of the steps: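 Cells seeded at 5,000 per well were treated with compounds over a concentration series and loaded with oleic acid (400 uM, as added). Lipid droplet fluorescence (488 nm excitation, 500-530 nm channel) was read by laser-scanning cytometry and normalized to 20 uM Triacsin C.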

Assay [8] can be described thus: Primary qHTS for small molecule stabilizers of the endoplasmic reticulum resident proteome: Secreted ER Calcium Modulated Protein (SERCaMP) assay (AID 1508630). Also: % is scaled to controls: 0 for no effect and ±100 for the full control effect. Conditions: SH-SY5Y GLuc-SERCaMP (Gaussia luciferase released on ER calcium loss) secretion, thapsigargin, luminescence; series mostly up to 38.4 µM. An outline of the steps: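 GLuc-SERCaMP-expressing SH-SY5Y cells, pretreated 16 h with compound, are challenged with thapsigargin to empty ER calcium stores; after 4 h, coelenterazine is added directly to the medium and luminescence is imaged.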

For assay [9], the target named is Cytochrome P450 1A2 (Homo sapiens) (UniProt P05177). As to the kind of experiment: p450-cyp1a2 (AID 410; calls by dose curve; also: potency is read from the fitted curve at half-maximal effect;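 as to activity change, negative = inhibition: -100% = full effect of reference inhibitor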). Conditions: recombinant CYP1A2, luciferin-ME demethylation, luminescence; series mostly up to 57 µM. An outline of the steps:
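Luminescent readout of luciferin formed from Luciferin-ME by human CYP1A2; data normalized against complete inhibition by 57 uM furafylline. Enzyme 20nM, substrate 100uM at Km, 100mM KPO4 buffer, 60 min reaction at room temperature.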

A short description of assay [10]: NFAT Signaling Pathway (AID 444; active = well fitted curve in either direction with a large enough effect, not every such curve was filed as active;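 also: carbachol stimulus at about its EC50 of 1 µM final; % is scaled to controls: 0 for no effect and ±100 for the full control effect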). Conditions: Jurkat NFAT-bla M1, carbachol, beta-lactamase ratio, 5 h; at 7.69 µM (top of the series) unless noted. The essentials: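 Jurkat cells with NFAT-driven β-lactamase reporter and co-expressed M1 receptor, stimulated with carbachol (final 1 uM, ~EC50), compound titration, 5 h at 37 °C. CCF4 loaded 1 h at RT; 460/530 nm ratio gave %activity and AC50.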

The nature of assay [11]: Stat Signaling Pathway (AID 446; active = well fitted curve in either direction with a large enough effect, not every such curve was filed as active). The conditions noted are these: ME-180 (cervical carcinoma) SIE beta-lactamase reporter, IL-6 stimulated, 5 h; at 7.69 µM (top of the series) unless noted. An outline of the steps:
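ME-180 SIE-bla cells; overnight plating; cpd + IL-6 40 pM, 5 h, 37 C; LiveBLAzer 2.5 h RT; 460/530 nm emission ratio. Normalized to 300 pM IL-6 and 125 nM JAK inhibitor controls.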

The target of assay [12] is Glucocorticoid receptor (Homo sapiens) (UniProt P04150). The assay is described as follows: GR-GFP Redistribution (AID 450;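 active = compounds whose dose series gives a full or clear partial fitted curve of increased nuclear translocation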; also: potency is read from the fitted curve at half-maximal effect). The conditions noted are these: U2OS GR-GFP nuclear translocation, laser cytometry, 2 h.
Assay [13] concerns the target Cytochrome P450 3A4 (Homo sapiens) (UniProt P08684). The assay is described as follows: qHTS Assay for Activators of Cytochrome P450 3A4 (AID 885). Also: nearly all actives have a fitted effect of over 65% in size. Conditions: recombinant CYP3A4, Luciferin-PPXE luminescence, 60 min; series mostly up to 57.1 µM. The essentials:
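20nM CYP3A4 + 25uM Luciferin-PPXE (=KM), 200mM KPO4; cpd 10 min RT; NADPH regen, 60 min RT; stop w/ detection buffer, 20 min; luminescence. Normalized to 57 uM ketoconazole.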

Assay [14] in a line: Confirmation and Secondary Assay for Modulators of Hemoglobin Beta Chain Splicing at IVS2 654 locus (AID 910).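 Also: HeLa cells stably carrying EGFP split by mutant beta-globin IVS2-654 intron; % of control where 0% means no effect.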 The conditions noted are these: HeLa EGFP-654 splicing reporter, GFP fluorescence, 48 h; series mostly up to 38.3 µM. An outline of the steps:
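HeLa cells stably expressing EGFP interrupted by β-globin IVS2-654 intron, seeded overnight in Opti-MEM/2% FCS, then treated 2 days at 37 °C. Restored splicing read as total peak GFP intensity per well by laser scanning cytometry (488 nm excitation, 500–520 nm emission); 500 nM antisense PNA as control.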

A short description of assay [15]: Confirmation and Secondary Assay for Modulators of Hemoglobin Beta Chain Splicing at IVS2 705 locus (AID 930).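 Also: HeLa cells stably expressing the EGFP-705 splicing reporter; GFP fluorescence per well restored by corrected splicing of the IVS2-705 intron in EGFP; % of control where 0% means no effect.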 The conditions noted are these: HeLa EGFP-705 splicing reporter, GFP fluorescence, 48 h; series mostly up to 38.3 µM. An outline of the steps:
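HeLa EGFP-705 reporter; 500 cells/well, o/n 37C 5% CO2; cpd 2 d; 488 ex/500-520 em laser scan; total peak GFP intensity/well. Ref: 500 nM […] antisense PNA.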

In assay [16] the target is Ubiquitin carboxyl-terminal hydrolase 1 (Homo sapiens) (UniProt O94782). As to the kind of experiment: Inhibitors of USP1/UAF1: Pilot qHTS (AID 504865).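 Also: rhodamine fluorescence freed from ubiquitin-rhodamine substrate followed over time; top concentration of the series differs between compounds; % is scaled to controls: 0 for no effect and ±100 for the full control effect; nearly all actives have a fitted effect of over 35% in size.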 Conditions: purified USP1/UAF1, Ub-rhodamine cleavage fluorescence; series mostly up to 54.9 µM. The essentials: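 USP1/UAF1 complex (1nM) preincubated with compound 15 min at room temperature, then Ub-Rho substrate (150nM final) added. Fluorescence read kinetically at 480/540 nm, 6 reads every 60 seconds. Buffer: 50mM HEPES pH 7.8, 0.5mM EDTA, 0.1 mg/ml BSA, 1mM TCEP, 0.01% Tween-20.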

Assay [17] deals with Cytochrome P450 2D6 (Homo sapiens) (UniProt P10635). As to the kind of experiment: qHTS Assay for Inhibitors and Substrates of Cytochrome P450 2D6 (AID 891). Also: potency is read from the fitted curve at half-maximal effect; nearly all actives have a fitted effect of over 60% in size. Conditions: recombinant CYP2D6, luciferin-ME EGE luminescence; series mostly up to 57.1 µM. An outline of the steps:
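Human CYP2D6 (5 nM) with 30 uM Luciferin-ME EGE (at Km) in 100 mM KPO4, compound preincubated 10 min, then NADPH regeneration system for 60 min at room temperature. Luciferin read by luminescence; normalized to 1.43 uM quinidine.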

Assay [18] deals with Cytochrome P450 3A4 (Homo sapiens) (UniProt P08684). As to the kind of experiment: qHTS Assay for Inhibitors and Substrates of Cytochrome P450 3A4 (AID 884). Also: potency is read from the fitted curve at half-maximal effect; nearly all actives have a fitted effect of over 50% in size. Conditions: recombinant CYP3A4, Luciferin-PPXE luminescence; series mostly up to 57.1 µM. An outline of the steps: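 20 nM human CYP3A4 with 25 uM Luciferin-PPXE (at KM) in 200 mM KPO4, preincubated 10 min with compound; NADPH regeneration started a 60 min RT reaction. Luciferin detected by luminescence, normalized to 57 uM ketoconazole as full inhibition.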

[19] abbreviates: measured here: cell count channel max response.
[20] abbreviates: measured here: lipid channel max response.

Inconclusive results are not listed. Active and inactive are the calls of the source. Unless noted, calls follow the shape of the dose curve; as a rule, active = well fitted curve in the direction sought with a large enough effect; inconclusive = small, poorly fitted or top-dose-only effect, or another doubt; inactive = no such curve, though single readings can be large; an effect the other way counts as inactive or inconclusive. Some results are limits rather than exact numbers.

Chain of Lysosomal acid glucosylceramidase (Homo sapiens) (P04062 whole entry, looked up): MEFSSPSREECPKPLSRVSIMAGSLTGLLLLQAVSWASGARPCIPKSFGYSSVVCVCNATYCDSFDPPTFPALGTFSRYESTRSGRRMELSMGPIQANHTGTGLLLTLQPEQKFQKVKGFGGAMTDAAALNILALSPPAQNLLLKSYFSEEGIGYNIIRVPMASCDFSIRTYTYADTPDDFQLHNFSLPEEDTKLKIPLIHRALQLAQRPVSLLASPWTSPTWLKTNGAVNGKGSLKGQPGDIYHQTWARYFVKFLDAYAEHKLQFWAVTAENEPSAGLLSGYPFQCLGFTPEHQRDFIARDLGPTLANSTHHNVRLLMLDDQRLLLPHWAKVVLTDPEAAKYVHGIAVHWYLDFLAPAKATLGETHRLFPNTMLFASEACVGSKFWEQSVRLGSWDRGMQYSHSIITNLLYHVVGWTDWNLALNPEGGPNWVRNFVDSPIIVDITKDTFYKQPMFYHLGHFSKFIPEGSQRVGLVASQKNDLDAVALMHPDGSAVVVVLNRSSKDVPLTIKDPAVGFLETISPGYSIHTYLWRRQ
Chain of Cytochrome P450 1A2 (Homo sapiens) (P05177 whole entry, looked up): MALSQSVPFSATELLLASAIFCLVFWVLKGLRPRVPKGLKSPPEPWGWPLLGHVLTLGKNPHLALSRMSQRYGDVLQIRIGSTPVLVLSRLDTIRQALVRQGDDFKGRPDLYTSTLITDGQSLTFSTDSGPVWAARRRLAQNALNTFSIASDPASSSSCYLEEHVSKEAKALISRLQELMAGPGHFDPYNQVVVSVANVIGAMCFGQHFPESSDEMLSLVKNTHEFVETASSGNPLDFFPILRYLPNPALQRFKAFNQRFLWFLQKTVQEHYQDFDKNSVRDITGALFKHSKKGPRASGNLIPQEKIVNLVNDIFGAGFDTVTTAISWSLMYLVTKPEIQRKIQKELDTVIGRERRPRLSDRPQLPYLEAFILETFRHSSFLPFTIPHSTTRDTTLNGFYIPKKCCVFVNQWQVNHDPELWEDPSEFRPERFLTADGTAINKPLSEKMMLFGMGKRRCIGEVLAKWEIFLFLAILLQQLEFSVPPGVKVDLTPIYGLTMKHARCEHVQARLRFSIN
Chain of 3',5'-cyclic-AMP phosphodiesterase 4B (Homo sapiens) (Q07343 whole entry, looked up): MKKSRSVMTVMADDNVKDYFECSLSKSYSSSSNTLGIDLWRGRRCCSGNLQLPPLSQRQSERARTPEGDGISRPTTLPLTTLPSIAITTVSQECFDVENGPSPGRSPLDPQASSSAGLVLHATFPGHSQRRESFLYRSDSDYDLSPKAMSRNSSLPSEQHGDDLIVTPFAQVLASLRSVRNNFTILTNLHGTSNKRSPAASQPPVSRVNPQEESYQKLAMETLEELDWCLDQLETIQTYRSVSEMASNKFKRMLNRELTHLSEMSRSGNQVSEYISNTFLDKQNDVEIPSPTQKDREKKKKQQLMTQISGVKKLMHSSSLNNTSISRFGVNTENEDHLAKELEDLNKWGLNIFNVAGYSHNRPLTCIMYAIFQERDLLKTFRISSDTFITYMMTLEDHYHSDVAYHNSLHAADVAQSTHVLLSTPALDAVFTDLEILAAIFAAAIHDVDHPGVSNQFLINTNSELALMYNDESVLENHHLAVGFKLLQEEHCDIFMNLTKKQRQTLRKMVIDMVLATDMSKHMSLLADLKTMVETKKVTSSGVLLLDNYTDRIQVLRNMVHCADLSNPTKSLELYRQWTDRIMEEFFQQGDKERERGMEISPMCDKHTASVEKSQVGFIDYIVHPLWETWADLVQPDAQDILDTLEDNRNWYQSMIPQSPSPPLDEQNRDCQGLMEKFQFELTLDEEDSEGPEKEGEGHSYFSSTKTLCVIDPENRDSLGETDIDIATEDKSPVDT
Chain of Glucocorticoid receptor (Homo sapiens) (P04150 whole entry, looked up, the tested form may be a part): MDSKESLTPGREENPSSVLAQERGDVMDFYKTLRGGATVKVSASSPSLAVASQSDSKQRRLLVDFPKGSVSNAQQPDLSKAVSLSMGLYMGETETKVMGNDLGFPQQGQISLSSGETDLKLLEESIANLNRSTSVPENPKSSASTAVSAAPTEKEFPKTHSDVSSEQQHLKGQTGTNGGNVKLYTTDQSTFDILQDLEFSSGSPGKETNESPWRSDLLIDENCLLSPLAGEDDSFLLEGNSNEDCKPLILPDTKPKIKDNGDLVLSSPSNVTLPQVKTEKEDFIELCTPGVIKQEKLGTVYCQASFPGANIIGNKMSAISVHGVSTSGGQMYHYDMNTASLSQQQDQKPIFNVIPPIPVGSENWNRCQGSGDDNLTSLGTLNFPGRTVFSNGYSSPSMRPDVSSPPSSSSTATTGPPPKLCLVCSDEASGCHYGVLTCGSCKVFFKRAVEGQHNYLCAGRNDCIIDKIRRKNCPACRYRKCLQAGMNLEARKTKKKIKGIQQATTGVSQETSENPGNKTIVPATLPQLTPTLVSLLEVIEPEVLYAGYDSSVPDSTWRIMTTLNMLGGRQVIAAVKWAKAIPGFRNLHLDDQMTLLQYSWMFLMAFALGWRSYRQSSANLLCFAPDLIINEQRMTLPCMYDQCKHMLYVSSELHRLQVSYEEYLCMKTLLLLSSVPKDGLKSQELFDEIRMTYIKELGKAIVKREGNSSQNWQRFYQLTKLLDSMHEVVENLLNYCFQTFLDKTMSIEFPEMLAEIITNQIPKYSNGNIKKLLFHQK
Chain of Cytochrome P450 3A4 (Homo sapiens) (P08684 whole entry, looked up): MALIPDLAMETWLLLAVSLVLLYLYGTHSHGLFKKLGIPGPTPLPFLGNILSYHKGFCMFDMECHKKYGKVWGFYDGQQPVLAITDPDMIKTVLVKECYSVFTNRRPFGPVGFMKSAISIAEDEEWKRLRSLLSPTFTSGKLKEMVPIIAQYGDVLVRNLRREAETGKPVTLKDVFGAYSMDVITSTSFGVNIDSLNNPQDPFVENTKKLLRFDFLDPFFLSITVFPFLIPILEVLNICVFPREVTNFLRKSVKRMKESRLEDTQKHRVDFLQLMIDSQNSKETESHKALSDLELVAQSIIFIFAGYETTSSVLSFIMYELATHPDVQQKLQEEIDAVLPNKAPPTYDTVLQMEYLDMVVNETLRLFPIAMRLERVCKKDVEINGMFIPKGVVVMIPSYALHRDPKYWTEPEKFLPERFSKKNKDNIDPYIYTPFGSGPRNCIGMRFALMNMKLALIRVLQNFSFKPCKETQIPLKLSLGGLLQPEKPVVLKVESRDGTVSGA
Chain of Cytochrome P450 2D6 (Homo sapiens) (P10635 whole entry, looked up): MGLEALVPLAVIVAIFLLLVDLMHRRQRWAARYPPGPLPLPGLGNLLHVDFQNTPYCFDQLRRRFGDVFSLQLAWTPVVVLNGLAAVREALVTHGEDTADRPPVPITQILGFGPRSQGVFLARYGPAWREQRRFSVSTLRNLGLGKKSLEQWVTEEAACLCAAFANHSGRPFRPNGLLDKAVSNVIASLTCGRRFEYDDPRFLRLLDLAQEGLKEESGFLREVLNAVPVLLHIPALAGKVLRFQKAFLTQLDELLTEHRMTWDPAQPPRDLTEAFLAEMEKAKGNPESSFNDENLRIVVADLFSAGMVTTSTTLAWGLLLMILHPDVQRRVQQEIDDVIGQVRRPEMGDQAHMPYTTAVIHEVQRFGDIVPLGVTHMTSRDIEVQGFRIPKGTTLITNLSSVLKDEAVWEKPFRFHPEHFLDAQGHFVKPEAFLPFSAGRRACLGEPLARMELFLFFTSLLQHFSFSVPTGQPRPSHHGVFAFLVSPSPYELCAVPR
Chain of Ubiquitin carboxyl-terminal hydrolase 1 (Homo sapiens) (O94782 whole entry, looked up): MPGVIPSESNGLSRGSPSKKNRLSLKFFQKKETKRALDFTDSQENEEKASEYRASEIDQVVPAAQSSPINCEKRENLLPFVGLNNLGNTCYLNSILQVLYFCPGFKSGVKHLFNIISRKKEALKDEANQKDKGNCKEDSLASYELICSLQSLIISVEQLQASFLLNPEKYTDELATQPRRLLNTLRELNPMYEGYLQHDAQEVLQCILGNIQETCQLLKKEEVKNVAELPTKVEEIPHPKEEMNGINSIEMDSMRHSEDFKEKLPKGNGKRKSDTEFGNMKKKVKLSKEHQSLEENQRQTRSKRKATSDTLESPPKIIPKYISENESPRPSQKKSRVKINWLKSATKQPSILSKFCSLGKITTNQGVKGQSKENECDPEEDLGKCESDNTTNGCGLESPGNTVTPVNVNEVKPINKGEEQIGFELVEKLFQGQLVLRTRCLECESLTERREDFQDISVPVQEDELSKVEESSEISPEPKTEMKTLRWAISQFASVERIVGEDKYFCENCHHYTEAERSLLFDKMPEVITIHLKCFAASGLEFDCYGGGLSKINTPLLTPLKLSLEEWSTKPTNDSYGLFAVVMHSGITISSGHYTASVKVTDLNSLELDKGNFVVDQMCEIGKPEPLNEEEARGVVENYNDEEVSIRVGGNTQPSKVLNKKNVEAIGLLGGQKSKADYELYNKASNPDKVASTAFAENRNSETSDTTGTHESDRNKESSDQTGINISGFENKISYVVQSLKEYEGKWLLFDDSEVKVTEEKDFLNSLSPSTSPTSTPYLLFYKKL

`COc1ccccc1CN1CCC2(CC1)CCN(C(=O)c1cccc(F)c1)CC2`: the Potency in [1] is > 11.4 µM (inactive); in assay [3], > 46 µM (inactive). Besides, the activity change, negative = inhibition in assay [2] is -13% (inactive); in assay [7], 2.42% (inactive). Also, the Potency result in assay [4] and in assay [5] was “inactive” in each case. Also, the activation in assay [6] is 21.3% (inactive). For the same compound, the max response is -4.91% in [7] (setting [19]) and -3.6% in [7] (setting [20]). In [8], the outcome was inactive.

Consider `CN(C)C(=O)c1ccc(-c2nc(NCc3ccccc3)c3ccccc3n2)cc1`, for which the Potency in assay [1] was > 11.4 µM (inactive); in [9] it was 15.8 µM (active); in assay [12], > 46 µM (inactive); in [3] it was > 46 µM (inactive). Moreover, the figures for the activity change, negative = inhibition in [10] and in assay [7] were 16% (inactive) and 10.9% (inactive), respectively. Also, the activity, negative = inhibition in [11] was -21.7% (inactive). For the same compound, the Potency entry in assay [4], in [13], in [14] and in assay [16] was “inactive” in each case. For the same compound, the compound was classed as inactive in [15] and in [8]. Besides, the figures for the max response in [7] (setting [19]) and in assay [7] (setting [20]) were 6.91% and 16.5%, respectively.

For the compound `CS(=O)(=O)N1CCC2(CC1)CN(c1ccccc1)C2`, the Potency in assay [1] is > 11.4 µM (inactive); in [9], 20 µM (active); in assay [17] it was 1.26 µM (active). Also, the activity change, negative = inhibition in [10] was 24.3% (inactive); in assay [7], 0.887% (inactive). The activity, negative = inhibition in assay [11] was -8.44% (inactive). Besides, the Potency entry in [4] and in assay [5] was “inactive” in each case. In addition, the max response stood at 14% in [7] (setting [19]) and 17.6% in [7] (setting [20]). Also, the result in [8] was inactive.

`Cn1cccc1C(=O)N1CCC2(CCCN(C(c3ccccc3)c3ccccc3)C2)CC1`: the Potency is > 11.4 µM (inactive) in assay [1], 12.6 µM (active) in assay [9] and > 46 µM (inactive) in assay [3]. Moreover, the activity, negative = inhibition in assay [11] is 6.33% (inactive). The Potency result in assay [4], in [5] and in assay [13] was “inactive” in each case. Besides, the activity change, negative = inhibition in assay [7] was 4.95% (inactive). In addition, the max response is 6.53% in assay [7] (setting [19]) and 18.7% in assay [7] (setting [20]). Moreover, the result in assay [8] was inactive.

Regarding `Cc1cnc(CNc2ncncc2-c2ccccc2CN(C)C)cn1`, the Potency in [1] is > 11.4 µM (inactive); in [9] it was 12.6 µM (active); in [12], > 46 µM (inactive); in assay [3], > 46 µM (inactive); in assay [18] it was 3.16 µM (active). Also, the activity, negative = inhibition in assay [11] is 17.1% (inactive). In addition, the Potency result in [4], in [5], in assay [13], in [14] and in assay [16] was “inactive” each time. For the same compound, the call in assay [15] and in [8] was inactive. In [7], the activity change, negative = inhibition is -8.48% (inactive). Moreover, the figures for the max response in assay [7] (setting [19]) and in assay [7] (setting [20]) were 4.47% and 0.168%, respectively.

`COc1ccccc1CN1CCC2(CC1)CCN(S(C)(=O)=O)CC2`: the Potency in assay [1] is > 11.4 µM (inactive); in [3], > 46 µM (inactive); in assay [17] it was 0.02 µM (active). Moreover, the Potency entry in assay [9], in [4] and in assay [5] was “inactive” throughout. Besides, the activity change, negative = inhibition was -27.6% (inactive) in assay [10] and -1.09% (inactive) in assay [7]. In addition, the activity, negative = inhibition in assay [11] was -4.05% (inactive). Besides, the max response in [7] (setting [19]) was -18.8%; in assay [7] (setting [20]) it was -18.2%. Also, in assay [8], the result was inactive.

Take `CN1CCC2(CC1)CCN(C(=O)c1cccc(F)c1)CC2`: the Potency was > 11.4 µM (inactive) in assay [1] and > 46 µM (inactive) in assay [3]. Further, the activity change, negative = inhibition is 2.25% (inactive) in assay [2] and -1.77% (inactive) in assay [7]. The Potency entry in assay [4] and in [5] was “inactive” each time. Moreover, the figures for the max response in assay [7] (setting [19]) and in [7] (setting [20]) were 3% and 2.59%, respectively. For the same compound, the outcome in [8] was inactive.
